# Laboratory results: paper PMC5540273 (PLoS ONE, 2017)
# Where two headings read alike, the source gives them in different places.
# Experiments:
# GRK3 = system: T1, GRK3; conditions: concentration: 1 μM, replicates: in singlicate; n = 1
# T1 construct: gene ADRBK2
# GRK4 = conditions: concentration: 1 μM, replicates: in singlicate; n = 1
# GRK7 = conditions: concentration: 1 μM, replicates: in singlicate; n = 1
# GSK3A = conditions: concentration: 1 μM, replicates: in singlicate; n = 1
# GSK3B = conditions: n = 1
# HASPIN = system: T2, HASPIN; conditions: concentration: 1 μM, replicates: in singlicate; n = 1
# T2 construct: gene GSG2
# HCK = conditions: concentration: 1 μM, replicates: in singlicate; n = 1
# HIPK1 = conditions: concentration: 1 μM, replicates: in singlicate; n = 1
# HIPK2 = conditions: concentration: 1 μM, replicates: in singlicate; n = 1
# HIPK3 = conditions: concentration: 1 μM, replicates: in singlicate; n = 1
# HIPK4 = conditions: concentration: 1 μM, replicates: in singlicate; n = 1
# HPK1 = conditions: concentration: 1 μM, replicates: in singlicate; n = 1
# HUNK = conditions: concentration: 1 μM, replicates: in singlicate; n = 1
# ICK = conditions: concentration: 1 μM, replicates: in singlicate; n = 1
# IGF1R = conditions: concentration: 1 μM, replicates: in singlicate; n = 1
# IKK-alpha = system: T3, IKK-alpha; conditions: concentration: 1 μM, replicates: in singlicate; n = 1
# T3 construct: gene CHUK
# IKK-beta = system: T4, IKK-beta; conditions: concentration: 1 μM, replicates: in singlicate; n = 1
# T4 construct: gene IKBKB
# IKK-epsilon = system: T5, IKK-epsilon; conditions: concentration: 1 μM, replicates: in singlicate; n = 1
# T5 construct: gene IKBKE
# INSRR = conditions: concentration: 1 μM, replicates: in singlicate; n = 1
# INSR = conditions: concentration: 1 μM, replicates: in singlicate; n = 1
# [1] = concentration: 1 μM, replicates: in singlicate
# 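Further: KINOMEscan kinase panel screen.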
smiles,measurement,setting,value
COc1cccc(C2=C(Nc3cc(Cl)c(O)c(Cl)c3)C(=O)NC2=O)c1 [SB-390767],%Inh,GRK3,28%
same,%Inh,GRK4,1%
same,%Inh,GRK7,0%
same,%Inh,GSK3A,44%
same,%Inh,GSK3B; 1 µM,33%
same,%Inh,HASPIN,0%
same,%Inh,HCK,0%
same,%Inh,HIPK1,0%
same,%Inh,HIPK2,0%
same,%Inh,HIPK3,20%
same,%Inh,HIPK4,0%
same,%Inh,HPK1,43%
same,%Inh,HUNK,0%
same,%Inh,ICK,27%
same,%Inh,IGF1R,5%
same,%Inh,IKK-alpha,37%
same,%Inh,IKK-beta,56%
same,%Inh,IKK-epsilon,0%
same,%Inh,INSRR,0%
same,%Inh,INSR,0%
CS(=O)(=O)Cc1ccc(Nc2nccc(-c3c(-c4cccc(NC(=O)C5CCCCC5)c4)nn4ncccc34)n2)cc1 [GSK350559],%Inh,GRK3,0%
same,%Inh,GRK4,0%
same,%Inh,GRK7,5%
same,%Inh,GSK3A,0%
same,%Inh,GSK3B; [1],20%
same,%Inh,HASPIN,17%
same,%Inh,HCK,1%
same,%Inh,HIPK1,5%
same,%Inh,HIPK2,14%
same,%Inh,HIPK3,23%
same,%Inh,HIPK4,0%
same,%Inh,HPK1,14%
same,%Inh,HUNK,7%
same,%Inh,ICK,14%
same,%Inh,IGF1R,68%
same,%Inh,IKK-alpha,0%
same,%Inh,IKK-beta,12%
same,%Inh,IKK-epsilon,32%
same,%Inh,INSRR,20%
same,%Inh,INSR,42%
CC(=O)c1c(C)c2cnc(Nc3ccc(N4CCNCC4)cn3)nc2n(C2CCCC2)c1=O,%Inh,GRK3,9%
same,%Inh,GRK4,7%
same,%Inh,GRK7,8%
same,%Inh,GSK3A,0%
same,%Inh,GSK3B; [1],0%
same,%Inh,HASPIN,0%
same,%Inh,HCK,0%
same,%Inh,HIPK1,20%
same,%Inh,HIPK2,0%
same,%Inh,HIPK3,0%
same,%Inh,HIPK4,8%
same,%Inh,HPK1,0%
same,%Inh,HUNK,0%
same,%Inh,ICK,0%
same,%Inh,IGF1R,0%
same,%Inh,IKK-alpha,0%
same,%Inh,IKK-beta,0%
same,%Inh,IKK-epsilon,15%
same,%Inh,INSRR,0%
same,%Inh,INSR,0%
Nc1cccc(-c2ccc3c(N)n[nH]c3c2)n1 [GSK2192730],%Inh,GRK3,0%
same,%Inh,GRK4,13%
same,%Inh,GRK7,19%
same,%Inh,GSK3A,19%
same,%Inh,GSK3B; [1],26%
same,%Inh,HASPIN,39%
same,%Inh,HCK,0%
same,%Inh,HIPK1,23%
same,%Inh,HIPK2,0%
same,%Inh,HIPK3,25%
same,%Inh,HIPK4,0%
same,%Inh,HPK1,35%
same,%Inh,HUNK,0%
same,%Inh,ICK,9%
same,%Inh,IGF1R,0%
same,%Inh,IKK-alpha,0%
same,%Inh,IKK-beta,18%
same,%Inh,IKK-epsilon,0%
same,%Inh,INSRR,0%
same,%Inh,INSR,3%
CC(=O)c1c(C)c2cnc(Nc3ccn(C)n3)nc2n(C2CCCC2)c1=O,%Inh,GRK3,17%
same,%Inh,GRK4,0%
same,%Inh,GRK7,0%
same,%Inh,GSK3A,12%
same,%Inh,GSK3B; [1],0%
same,%Inh,HASPIN,0%
same,%Inh,HCK,29%
same,%Inh,HIPK1,14%
same,%Inh,HIPK2,31%
same,%Inh,HIPK3,13%
same,%Inh,HIPK4,0%
same,%Inh,HPK1,0%
same,%Inh,HUNK,0%
same,%Inh,ICK,0%
same,%Inh,IGF1R,1%
same,%Inh,IKK-alpha,0%
same,%Inh,IKK-beta,0%
same,%Inh,IKK-epsilon,0%
same,%Inh,INSRR,0%
same,%Inh,INSR,0%
CN1c2ccc(-c3ccc(C(N)=O)cc3)cc2-c2[nH]ncc2S1(=O)=O,%Inh,GRK3,0%
same,%Inh,GRK4,0%
same,%Inh,GRK7,0%
same,%Inh,GSK3A,25%
same,%Inh,GSK3B; [1],13%
same,%Inh,HASPIN,28%
same,%Inh,HCK,0%
same,%Inh,HIPK1,41%
same,%Inh,HIPK2,23%
same,%Inh,HIPK3,19%
same,%Inh,HIPK4,4%
same,%Inh,HPK1,28%
same,%Inh,HUNK,0%
same,%Inh,ICK,0%
same,%Inh,IGF1R,5%
same,%Inh,IKK-alpha,0%
same,%Inh,IKK-beta,0%
same,%Inh,IKK-epsilon,0%
same,%Inh,INSRR,0%
same,%Inh,INSR,0%
